From PubChem BioAssay
ELG1 DNA repair = inhibitors of ELG1-dependent DNA repair in HEK293T cells | HEK293T ELG1-luciferase reporter, luminescence, 16 h; DNA damage induced by 5-fluorouridine | Potency, µM (titrated, usually from 46.1 µM), most hits filed as inhibitors | hit rate 2.3% among 330,000; note: nearly all actives have a fitted effect of over 55% in size
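Luminescence from the luciferase reporter, measured 30 min after ONE-Glo reagent at room temperature, was the read-out. Beforehand, 2,000 cells per well were exposed for 16 hr at 37 °C to 5-fluorouridine together with compound or vehicle.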
IL-1B inflam inh = inflammasome signaling inhibition, IL-1 beta readout. hit rate 4.7% among 360,000. activity change, % at 57.5 µM. THP-1 LPS/ATP IL-1B secretion, AlphaLISA, 16 h; stronger effect = lower value; in the data active = activity change below about -50%; inconclusive = mostly about -30% to -49%
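Secreted IL-1B measured by AlphaLISA bead assay after 16 h compound exposure of THP-1 cells; compounds (final up to 57.5 uM) added 1 h before LPS (250 ng/mL) and ATP (1.25 mM) stimulation; lower signal means less secretion.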
TDP1 inh = inhibitors of human tyrosyl-DNA phosphodiesterase TDP1 | Q9NUW8 | recombinant TDP1, AlphaScreen DNA substrate cleavage | Potency, µM (doses to about 130 µM), usual class: inhibitors | hit rate 0.28% among 350,000; note: nearly all actives have a fitted effect of over 40% in size
Target sequence (Q9NUW8 whole entry, looked up): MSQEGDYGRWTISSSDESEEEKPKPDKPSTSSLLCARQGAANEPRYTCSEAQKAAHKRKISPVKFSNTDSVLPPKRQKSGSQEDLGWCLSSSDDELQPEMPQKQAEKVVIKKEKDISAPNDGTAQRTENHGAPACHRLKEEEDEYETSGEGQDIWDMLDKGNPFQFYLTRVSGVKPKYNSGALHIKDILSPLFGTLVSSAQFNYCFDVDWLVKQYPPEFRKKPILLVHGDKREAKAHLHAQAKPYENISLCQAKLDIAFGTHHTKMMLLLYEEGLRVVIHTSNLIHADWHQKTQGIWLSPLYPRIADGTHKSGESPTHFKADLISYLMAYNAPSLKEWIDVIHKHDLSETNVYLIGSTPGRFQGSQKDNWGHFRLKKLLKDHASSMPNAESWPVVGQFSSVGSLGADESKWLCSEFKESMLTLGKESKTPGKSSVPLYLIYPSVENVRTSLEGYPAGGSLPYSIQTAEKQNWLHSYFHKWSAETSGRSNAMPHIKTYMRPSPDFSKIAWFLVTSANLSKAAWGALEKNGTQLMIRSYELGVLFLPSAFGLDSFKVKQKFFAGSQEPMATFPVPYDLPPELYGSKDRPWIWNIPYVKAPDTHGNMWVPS
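AlphaScreen read-out: signal falls as enzyme removes the 3' tyrosine-FITC from a 5'-biotinylated DNA oligo (15 nM, 5 min, RT). Enzyme was E. coli-made recombinant Tdp1 at 1 nM, exposed to compound for 15 min beforehand; beads 10 ug/ml, 10 min.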
Giardia kill = kills Giardia lamblia | Giardia lamblia trophozoite viability | activity change, % at 7.66 µM, hits read low | hit rate 0.15% among 340,000; in the data active = activity change below about -80%; inconclusive = between about -30% and that limit;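 note: parasites exposed to compound for two days anaerobically before the ATP read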
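Giardia lamblia trophozoites (100 cells/well) were incubated with compounds for 48 h at 37 deg C under anaerobic conditions. Viability was read as ATP content by one-step luminescence after 15-30 min at room temperature.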
TDP1 cell CPT = DT40-hTDP1 cell growth loss with CPT; chicken DT40 Tdp1-/-;hTDP1 cells + 20 nM CPT, ATP luminescence, 48 h; Potency, µM (highest dose often 46.2 µM), hits mostly inhibitors; hit rate 12% among 420,000; note: nearly all actives have a fitted effect of over 55% in size
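Cell growth measured by CellTiter-Glo luminescence after a minimum 48 h, 37 C compound exposure with 20 nM CPT in Tdp1-knockout DT40 cells stably expressing hTDP1, seeded 400/well; qHTS titration format.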
TDP1 cell noCPT = qHTS for Inhibitors of human tyrosyl-DNA phosphodiesterase 1 (TDP1): qHTS in cells in absence of CPT | DT40 Tdp1-/- hTDP1 cells, no CPT, ATP luminescence, 48 h | Potency, µM (doses to about 46.2 µM), actives largely listed as inhibitors | hit rate 15% among 420,000 | AID 686978, 2013; note: nearly all actives have a fitted effect of over 55% in size
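Growth kinetics read by CellTiter-Glo luminescence after ≥48 hr at 37 °C. Cells: DT40 Tdp1-/- stably carrying human TDP1, 400 per well, compound exposure in the absence of CPT (DMSO vehicle).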
Hits are given with their value; . = inactive; ? = inconclusive; / = not tested or not shown. An excerpt weighted towards active compounds, which were near 19% of everything screened. Unless noted, calls come from the whole dose curve; as a rule, active = well fitted curve in the direction sought with a large enough effect; inconclusive = small, poorly fitted or top-dose-only effect, or another doubt; inactive = no such curve, though single readings can be large; an effect the other way counts as inactive or inconclusive.

SMILES	ELG1 DNA repair	IL-1B inflam inh	TDP1 inh	Giardia kill	TDP1 cell CPT	TDP1 cell noCPT
Cc1ccc(-n2c(Cl)c(Cl)nc(Cl)c2=O)cc1	6.5µM	-97	.	.	0.29µM	0.92µM
COc1ccc(OC)c(S(=O)(=O)NCc2ccc3c(c2)CCN3C(=O)c2cccc(C)c2)c1	/	/	.	/	2.59µM	2.59µM
Cc1nc(NC(=O)c2ccc(OCC(C)C)cc2)sc1Cc1ccc2c(c1)OCO2	.	.	.	.	?	16µM
C/C=C/c1ccc(OCCCCN2CCN(CC)CC2)c(OC)c1	.	.	.	.	?	29µM
COc1ccc(CNC(=O)c2cc3sccc3n2Cc2ccc(F)cc2)cc1	/	/	.	/	.	?
COC(=O)c1c(-c2ccc(N(C)C)cc2)oc2c1C(OC)CCC2 (stereo not drawn)	/	.	/	/	?	18.4µM
Cc1cnc(NC(=O)Cc2ccccc2Cl)s1	.	.	.	.	3.3µM	3.3µM
COC(=O)C1C(=O)C2=C(CC1C)NC(C)=C(C(=O)OC(C)C)C2c1ccc(C)o1 (stereo not drawn)	.	.	.	.	.	.
COc1ccc(OC)c(/C=C/C(=O)N2CCCc3ccccc32)c1	?	-76.7	.	.	.	?
CC[C@H](C)[C@H]1CNC(=S)N1CC1CCN(CCC23CC4CC(CC(C4)C2)C3)CC1	/	-63	/	.	?	16µM
COc1cccc(-c2nc(CS(=O)(=O)CC(=O)NCc3ccccc3)c(C)o2)c1	.	.	.	.	?	?
Cc1ccc(CNC(=O)C2CCCN(c3nc4ccsc4c(=O)s3)C2)cc1 (stereo not drawn)	.	.	.	.	?	?
CN(C)CCCN1c2ccc([N+](=O)[O-])cc2CCc2cc([N+](=O)[O-])ccc21	/	/	/	.	/	/
COc1cccc(-n2cc(CNCc3c(C(=O)N(C)C)nc4ccc(Cl)cn34)cn2)c1	?	.	.	.	?	15µM
CCn1c(SC(C)C(=O)NCC2CCCO2)nc2scc(-c3ccccc3)c2c1=O (stereo not drawn)	?	.	.	.	18µM	?
CCC(=O)Nc1c(-c2ccccc2)c(=O)c2ccccc2n1C	.	.	.	.	.	.
COc1ccc(C2=C(N3CCN(c4cccc(C)c4C)CC3)c3ccccc3C2=O)cc1	/	/	.	/	16.4µM	?
CCC(C)C(=O)Nc1nc(C)c(-c2csc(Nc3cc(OC)ccc3OC)n2)s1 (stereo not drawn)	?	.	.	.	16.4µM	14.6µM
CC(C(=O)Nc1cccc([N+](=O)[O-])c1)N1CCN(C/C=C/c2ccccc2)CC1 (stereo not drawn)	.	-72	.	.	?	?
COCCCNC(=O)C1CCCN(S(=O)(=O)c2ccc3c(c2)oc(=O)n3C)C1 (stereo not drawn)	/	/	.	/	.	.
CCCC1CC(C(=O)Nc2ccccc2)C(=O)O1 (stereo not drawn)	/	.	/	.	.	.
Cc1[nH]c2ccc(C(=O)NCCc3ccccc3Cl)cc2c1C	/	/	.	/	?	?
S=C(N/N=C/c1ccc(Br)cc1)N1CCCCC1	?	.	.	.	1.2µM	?
O=C(c1ccccc1)N1CCN(CC#Cc2ccccc2)CC1	?	.	.	.	.	.
CCCS(=O)(=O)N1CCN=C1SCc1cccc(C)c1	?	.	.	.	?	?
COc1ccc2[nH]c(=O)c(CN(Cc3ccccc3OC)Cc3nnnn3CC3CCCO3)cc2c1 (stereo not drawn)	16.4µM	?	.	.	23.1µM	?
CCOc1ccc(-c2nn(CC(=O)NC3CCCC3)c3c2cnc2ccc(F)cc23)cc1	/	/	.	/	.	.
COc1cc2c(cc1OC)C(C)N(C(=S)NC(=O)c1ccccc1)CC2 (stereo not drawn)	?	.	.	.	?	21µM
O=C(Nc1ccccc1)[C@@H]1CC=C[C@@H]2CCN(Cc3ccc(Cl)c(Cl)c3)C(=O)[C@@H]21	/	?	/	.	?	18µM
CCCCCCCCCCCCCCCC(=O)OC[C@@H](NC(=O)C(Cl)Cl)[C@H](O)c1ccc([N+](=O)[O-])cc1	/	/	/	/	.	.
